# Screening results: PubChem, Buhrlage Lab, Dana-Farber Cancer Institute and Novartis Institutes for BioMedical Research (Cambridge, Mass)
# An excerpt weighted towards active compounds, which were near 11% of everything screened.
# USP17 inh: inhibitors of human USP17 deubiquitinase; Ubiquitin carboxyl-terminal hydrolase 17-like protein 5 (Homo sapiens), A8MUK1; purified USP17, Ub-rhodamine cleavage fluorescence, 3 h; inhibition, % at 50 µM; 6.5% of 47,000 active; AID 1645855, 2021
# USP28 block: inhibitors of human USP28 deubiquitinase | inhibition, % at 25 µM | 3% of 47,000 active | Ubiquitin carboxyl-terminal hydrolase 28 (Homo sapiens), Q96RU2 | AID 1645857, 2021 | purified USP28, Ub-rhodamine cleavage fluorescence, 30 min
# OTUD3 inh: inhibitors of human OTUD3 deubiquitinase; OTU domain-containing protein 3 (Homo sapiens), Q5T2D3; 0.7% of 47,000 active; purified OTUD3, Ub-rhodamine fluorescence, 2 h; AID 1645858, 2021; inhibition, % at 25 µM
# USP30 inh: inhibitors of human USP30 deubiquitinase; Ubiquitin carboxyl-terminal hydrolase 30 (Homo sapiens), Q70CQ3; purified USP30, Ub-rhodamine cleavage fluorescence; inhibition, % at 25 µM; 5.3% of 47,000 active
# Target sequence (Q70CQ3 whole entry, looked up): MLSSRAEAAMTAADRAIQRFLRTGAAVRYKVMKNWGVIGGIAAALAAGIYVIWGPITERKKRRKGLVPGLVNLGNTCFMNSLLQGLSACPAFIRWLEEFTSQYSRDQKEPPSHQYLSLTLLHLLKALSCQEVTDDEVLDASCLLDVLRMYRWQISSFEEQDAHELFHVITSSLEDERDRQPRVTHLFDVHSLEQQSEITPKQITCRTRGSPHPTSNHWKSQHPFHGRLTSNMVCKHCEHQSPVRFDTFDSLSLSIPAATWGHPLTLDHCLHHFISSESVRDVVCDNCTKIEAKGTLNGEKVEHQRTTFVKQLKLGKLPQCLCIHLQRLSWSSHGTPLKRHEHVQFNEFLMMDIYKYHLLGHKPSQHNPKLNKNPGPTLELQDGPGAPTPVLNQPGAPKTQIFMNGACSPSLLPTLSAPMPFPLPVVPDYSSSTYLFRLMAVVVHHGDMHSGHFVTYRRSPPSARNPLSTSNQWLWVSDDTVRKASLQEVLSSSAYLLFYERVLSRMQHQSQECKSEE
# Active calls of the source: *; i = inactive; · = not tested or not shown. Rule as the data show it: active = inhibition above about 30%; inactive = the rest.
SMILES,USP17 inh,USP28 block,OTUD3 inh,USP30 inh
Cn1nc(-c2nc(-c3ccccc3)no2)c2c1CCN(C(=O)C1CCC1)C2,2,9,-6,6
CC(=O)c1ccc(NC(=O)C2(C)Cc3ccccc3C(=O)O2)cc1 (stereo not drawn),0,11,15,14
CC(C)(C)c1cc(C(=O)N2CCOCC2c2ccn[nH]2)n[nH]1 (stereo not drawn),-14,-21,-14,-34
COCCNc1nc(C2CCCNC2)cc2cc(OC)ccc12 (stereo not drawn),-19,-13,2,-3
Cc1cccc(NC(=O)Cn2c(-c3cnccn3)nc(C)c(C)c2=O)c1C,38*,-1,-1,76*
COc1ccc(C(NC(=O)c2nc3n(n2)-c2ccccc2S(=O)(=O)N3)C(C)C)cc1 (stereo not drawn),33*,18,3,14
CC(Oc1ccc(F)cc1)C(=O)Nc1ccccc1Br (stereo not drawn),10,3,8,7
CNC(=O)C1CCN(c2nc3ccc(-c4cncnc4)nc3s2)CC1,3,-5,-2,-13
CC(=O)CSc1nnc(-c2cnn(-c3ccccc3)c2N)o1,-9,-2,0,1
CC(C)(C)OC(=O)N1CCC[C@]2(CCC(=O)N2)[C@H]1c1ccc(F)cc1,12,14,16,31*
Cn1c(CN2CCCCCC2)nc2cc(NC(=O)c3ccccc3)ccc21,51*,0,-8,-67
Cc1cc(C(=O)N2CCOCC2)c(C)n1-c1ccc(O)cc1,86*,9,28,17
Cc1ccc(NC(=O)Cn2c(N3CCOCC3)nc3cc(C)n(C)c3c2=O)cc1,14,-11,-5,49*
CSc1ncc2c(=O)n(CC(=O)Nc3cccc(C)c3)cnc2n1,-49,·,5,·
O=C(Nc1nc2c(s1)CN(C(=O)/C=C/c1ccco1)CC2)c1cnccn1,-4,2,4,-107
Cc1ccc(S(=O)(=O)N(CC#N)c2nc3nc(C)c(Cl)c(C)n3n2)cc1,-1,33*,15,16
COc1ccc(NC(=O)C2c3ccccc3C(=O)N(C3CCCC3)C2c2cccs2)c(OC)c1 (stereo not drawn),18,13,17,40*
Cc1cc(C(=O)Nc2nnc(CSc3ccccc3)o2)no1,-4,0,1,7
NC(=O)C(OC(=O)CSc1ccccc1)c1ccccc1 (stereo not drawn),11,11,13,32*
CC(C)(C)OC(=O)NCc1ccc(C(=O)Nc2ccc(Cl)cn2)cc1,23,18,11,34*
COc1ccc(C(=O)Nc2sc3c(c2C(=O)NCc2cccnc2)CCCC3)cc1,66*,26,40*,14
COc1ccccc1Nc1cc(C)nc2nc(-c3ccco3)nn12,41*,-4,-27,-32
O=C(Cn1c(C(=O)c2cccc(F)c2)nc2ccccc21)NCC1CCCO1 (stereo not drawn),9,0,16,25
O=C(NCc1ccc(Cl)cc1)N1CC(c2nc3ccccc3[nH]2)C1,0,21,0,18
O=C(CCCN1C(=O)C(c2ccccc2)Oc2cccnc21)NCc1cccc(F)c1 (stereo not drawn),11,6,16,17
SMILES,USP17 inh,USP28 block,OTUD3 inh,USP30 inh
CCC(C(=O)Nc1c2c(nn1-c1ccc(Cl)cc1)CS(=O)(=O)C2)c1ccccc1 (stereo not drawn),38*,0,0,12
CC(C)Oc1ccc(C(=O)Nc2ccccc2F)cc1,-13,8,-3,0
O=C(Nc1ccncc1)c1nn(-c2ccc(F)cc2)c2c1CCCCC2,-11,20,-5,9
CCc1ccc(-c2cn3c(n2)sc2cc(C(=O)NCc4cccc(OC)c4)ccc23)cc1,13,6,7,-1
CCOC(=O)c1c(-c2ccccc2)oc2ccc(OC(=O)Cc3ccc(OC)cc3)cc12,-29,-30,-56,-96
O=C(C[n+]1cc(-c2ccccc2)n2c1CCC2)c1cccc([N+](=O)[O-])c1,-11,15,15,31*
Cn1cc(S(=O)(=O)N2CCCCCC2)cc1C(=O)Nc1cccc(F)c1,16,6,3,10
Cc1ccc(C(=O)NCCn2c(C(F)(F)F)nc3cccnc32)cc1F,-100,-154,-184,i
CC(=O)c1ccc(NC(=O)Cn2nc(-c3ccccc3)cc(NC(=O)C(C)C)c2=O)cc1,-21,-8,-12,-32
COc1ccccc1OCC(O)CNc1c(C)c(C)nc2cc(-c3nccn3C)nn12 (stereo not drawn),-14,-9,-6,0
O=C(Nc1cccc(N2CCn3c(nc4ccccc43)C2)c1)c1cccc(Br)c1,30*,·,3,·
Cc1cc(=O)oc2cc(OCC(=O)NCc3ccccn3)ccc12,12,11,8,20
CCOc1ccc(CN2C(=O)c3ccccc3C2C(=O)NCc2ccccc2OC)cc1 (stereo not drawn),40*,15,14,33*
O=C(Cc1ccc(Cl)cc1)Nc1nc(-c2ccc(F)cc2)ns1,4,2,5,0
Cn1c2ccccc2c(=O)c2c(=O)n(Cc3ccccc3)c(-c3ccco3)nc21,59*,44*,1,-21
Cc1nc(-c2cccc(NC(=O)c3ccc(C)c(NC(=O)c4ccco4)c3)c2)cs1,43*,22,17,28
CCOC(=O)c1csc(-c2ccc(F)cc2F)n1,5,42*,12,18
O=C(CC1SC(=O)NC1=O)Nc1cccc(C(F)(F)F)c1 (stereo not drawn),-9,-18,-16,-50
O=C(NCc1ccco1)c1ccc2c(c1)N(Cc1cccc(Cl)c1)C(=O)c1ccccc1S2,38*,12,18,-27
Cn1cc2c(n1)c(=O)n(Cc1ccc(F)cc1)c(=O)n2CC(=O)Nc1ccccc1F,42*,-20,-8,5
CNC(=O)c1cc2nc(N(C)C)n(-c3ccc(OC)cc3)c2s1,46*,20,12,8
O=C(c1nnn(Cc2ccc(Cl)cc2)c1-n1cccc1)N1CCCC1,26,76*,16,14
Cc1nc(-c2ccccn2)sc1C(=O)Nc1ccc(C#N)cc1,8,12,4,54*
CNc1nc(C2CCN(C(C)=O)CC2)nc2c1CCN(S(=O)(=O)c1ccccc1)C2,4,0,0,3
Cc1nc(COc2ccccc2)sc1C(=O)NC1CCCC1,39*,10,10,15
Cc1cccc2nc(-c3cccnc3)c(NC3CCCC3)n12,2,43*,8,16
O=C(Nc1ccc2c(c1)OCCO2)c1ccc(N2CCCC2=O)cc1,35*,45*,15,67*
CC(=O)c1sc(NCc2ccc(C)cc2)nc1C,-15,50*,-2,5
